Screening data from PubChem.
IL1B secr inh = qHTS for Inhibitors of Inflammasome Signaling: IL-1-beta AlphaLISA Primary Screen; THP-1 LPS/ATP IL-1B secretion, AlphaLISA, 16 h; stronger effect = lower value; activity change, % at 57.5 µM; hit rate 4.7% among 360,000; in the data active means activity change below about -50%; inconclusive means mostly about -30% to -49%
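THP-1 cells pretreated 1 hr with compounds (up to 57.5 uM final), then stimulated with LPS (250 ng/mL final) plus ATP (1.25 mM final); secreted IL-1B measured by AlphaLISA after 16 hr, decreased signal indicating inhibition.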
USP1-UAF1 inh = Inhibitors of USP1/UAF1: Primary Screen; recombinant USP1/UAF1, Ub-Rhodamine cleavage fluorescence; Potency, µM (doses to about 57.1 µM), hits mostly inhibitors; hit rate 0.23% among 390,000; Ubiquitin carboxyl-terminal hydrolase 1 (Homo sapiens), O94782; further: nearly all actives have a fitted effect of over 60% in size
Target sequence (O94782 whole entry, looked up): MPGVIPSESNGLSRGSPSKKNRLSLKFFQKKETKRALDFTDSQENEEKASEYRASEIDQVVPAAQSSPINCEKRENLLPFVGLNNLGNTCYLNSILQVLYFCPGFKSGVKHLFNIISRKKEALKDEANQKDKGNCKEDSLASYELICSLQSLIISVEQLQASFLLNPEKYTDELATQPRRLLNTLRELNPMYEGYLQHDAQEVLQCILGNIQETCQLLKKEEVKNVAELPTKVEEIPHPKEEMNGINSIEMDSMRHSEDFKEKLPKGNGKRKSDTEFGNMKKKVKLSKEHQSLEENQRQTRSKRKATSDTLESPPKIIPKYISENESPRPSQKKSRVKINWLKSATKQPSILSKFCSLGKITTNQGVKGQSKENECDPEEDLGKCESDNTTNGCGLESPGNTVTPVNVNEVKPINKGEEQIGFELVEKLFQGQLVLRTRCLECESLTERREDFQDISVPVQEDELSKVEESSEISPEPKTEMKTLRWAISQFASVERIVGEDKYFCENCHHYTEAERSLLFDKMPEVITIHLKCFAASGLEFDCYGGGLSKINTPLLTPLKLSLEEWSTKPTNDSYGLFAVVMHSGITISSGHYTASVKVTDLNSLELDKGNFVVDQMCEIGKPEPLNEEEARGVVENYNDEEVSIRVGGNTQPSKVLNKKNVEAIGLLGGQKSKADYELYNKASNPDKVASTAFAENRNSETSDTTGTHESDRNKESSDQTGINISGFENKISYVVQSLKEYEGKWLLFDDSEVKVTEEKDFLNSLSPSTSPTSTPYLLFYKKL
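USP1/UAF1 complex (1 nM) preincubated 15 min at room temperature with compound, then Ub-Rho substrate (150 nM final) added. Kinetic fluorescence at 480/540 nm over 6 reads at 60 s intervals; 50 mM HEPES pH 7.8, 0.5 mM EDTA, 0.1 mg/ml BSA, 1 mM TCEP, 0.01% Tween-20.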
ATXN2 expr inh = Primary qHTS for Inhibitors of ATXN expression. hit rate 0.72% among 360,000. Potency, µM (highest dose often 57 µM), usual class: inhibitors. AID 1745845, 2022. HEK-293 ATXN2-luciferase reporter, luminescence, 24 h; further: nearly all actives have a fitted effect of over 55% in size
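ATXN2-luciferase reporter cells (luciferase flanked by upstream and downstream ATXN2 gene portions) were treated 24 h at 37 °C with compounds at up to 57 uM. SteadyGlo luminescence gave expression; GF-AFC fluorescence gave viability.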
S2 tox = Viability Counterscreen for Primary qHTS for Inhibitors of ATXN expression; S2 cells (HEK-293 line with an ATXN2-luciferase reporter) viability, CellTiter-Fluor protease fluorescence, 24 h; Potency, µM (titrated, usually from 56.7 µM), most hits filed as cytotoxic; hit rate 0.49% among 400,000; AID 651635, 2014; further: nearly all actives have a fitted effect of over 40% in size
USP2a inh = qHTS Assay for Inhibitors of Ubiquitin-specific Protease USP2a Using CHOP2 as the Reporter; Potency, µM (doses to about 38.3 µM), hits mostly inhibitors; Ubiquitin carboxyl-terminal hydrolase 2 (Homo sapiens), O75604; USP2 core, Ub-CHOP2 coupled fluorogenic reporter, 485/531; AID 463254, 2010; hit rate 0.01% among 330,000
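Deubiquitinase activity read as fluorescence (485/531 nm) after Ub-CHOP2 cleavage activates the enterokinase reporter on its substrate; USP2 core 10nM, Ub-CHOP2 and substrate 25nM each, 30min compound preincubation then 60min RT; data normalized to NEM, curves fitted.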
Numbers stand for hits; ! = repeats disagree; [ ] = remark or other dose. Sampled rows, rich in hits. Any-hit rate of the full collection: about 4.8%. Unless noted, the call rests on the fitted dose curve; in most records, active means well fitted curve in the direction sought with a large enough effect; inconclusive means small, poorly fitted or top-dose-only effect, or another doubt; inactive means no such curve, though single readings can be large; an effect the other way counts as inactive or inconclusive.

Cc1cccn2c(=O)c(C=O)c(N3CCCCC3)nc12 was read as IL1B secr inh inactive, USP1-UAF1 inh inactive, ATXN2 expr inh inactive[11.3 µM] and USP2a inh inactive.
Screening C=CCN(CC=C)CCOc1cccc2ccccc12 returned IL1B secr inh -57, USP1-UAF1 inh inconclusive, ATXN2 expr inh inactive, S2 tox inactive and USP2a inh inactive.
Screening O=c1/c(=C\c2ccc(O)cc2)sc2nc(-c3ccccc3)c(-c3ccccc3)n12 returned IL1B secr inh -57, USP1-UAF1 inh inactive, ATXN2 expr inh inactive, S2 tox inactive and USP2a inh inactive.
Screening COc1ccc(C(C)NC(=O)c2ccccc2Cl)cc1OC (centres undefined) returned IL1B secr inh inactive, USP1-UAF1 inh inactive, ATXN2 expr inh inactive, S2 tox inactive and USP2a inh inactive.
Screening O=C(Cn1ncc(Cl)c(Cl)c1=O)Nc1ccc2c(c1)OCO2 returned IL1B secr inh -99, USP1-UAF1 inh inactive, ATXN2 expr inh inconclusive and USP2a inh inactive.
For O=C1NC2c3c(Cl)sc(Cl)c3C(=O)C2O1 (centres undefined) the results were IL1B secr inh -103, USP1-UAF1 inh inactive, ATXN2 expr inh inconclusive and S2 tox inconclusive.
`NCc1ccccc1CC(=O)N[C@@H]1C(=O)N2C(C(=O)O)=C(CSc3nnnn3CC(=O)O)CS[C@H]12` gave S2 tox inactive.
For O=S(=O)(NCC(Nc1ccc(Cl)cc1)c1ccccc1)c1ccccc1 (centres undefined) the results were IL1B secr inh -92, USP1-UAF1 inh inactive, ATXN2 expr inh inconclusive and USP2a inh inactive.
For Cc1ccc(C)c(N2CCN(C(=O)Cn3c(C)c4cnn(-c5ccccc5)c(=O)c4c3C)CC2)c1 the results were USP1-UAF1 inh inactive, ATXN2 expr inh inconclusive and S2 tox inconclusive.
`Oc1cc2c(cc1C(c1ccc(Cl)c(Cl)c1)N1CCCC1)OCO2` (centres undefined) gave IL1B secr inh -99.0, USP1-UAF1 inh inactive, ATXN2 expr inh inactive, S2 tox inconclusive and USP2a inh inactive.
COc1ccc(/C=C2\SC(=S)N(CC(=O)N3CCN(C)CC3)C2=O)cc1 was read as IL1B secr inh inactive, USP1-UAF1 inh inactive, ATXN2 expr inh inactive, S2 tox inconclusive and USP2a inh inactive.
For CC(C)(C)OC(=O)NCCCC[C@@H](C(=O)NCCCCCCCCCCC(=O)N1CCN(C(=O)OC(C)(C)C)CC1)n1cc(CCO)nn1 the results were IL1B secr inh inactive, USP1-UAF1 inh inactive, ATXN2 expr inh inconclusive, S2 tox 35µM and USP2a inh inactive.
For Cc1cccc(-c2[nH]c(C(C)(C)C)nc2-c2ccc3c(c2)OCO3)n1 the results were ATXN2 expr inh 15µM.
`COc1ccc(CCNc2ncnc3sc(C(=O)N(C)C)c(C)c23)cc1OC` gave S2 tox inactive.
CC(=O)N1CCN(c2ccc(NC(=O)c3ccc4c(c3)OCCO4)cc2Cl)CC1 was read as IL1B secr inh -88, USP1-UAF1 inh inactive, ATXN2 expr inh inactive, S2 tox inactive and USP2a inh inactive.
`COCCCNC(=O)c1cccn2c(=O)c3cc4ccccc4cc3nc12` gave IL1B secr inh -86, USP1-UAF1 inh inactive, ATXN2 expr inh inconclusive, S2 tox inconclusive and USP2a inh inactive.
Cc1cc(S(=O)(=O)c2ccc(Cl)cc2)nc(S(=O)(=O)c2ccc(Cl)cc2)c1C#N was read as IL1B secr inh -103, USP1-UAF1 inh inactive and S2 tox 0.79µM.
COc1ccc(NC(=O)CN2C(=O)COc3ccc(S(=O)(=O)Nc4ccccc4)cc32)cc1 was read as USP1-UAF1 inh inactive, ATXN2 expr inh inactive and S2 tox inconclusive.
For CCOC(=O)c1[nH]c2c(c1Cc1ccccc1)C(=O)CC(c1ccccc1)C2 (centres undefined) the results were USP1-UAF1 inh inactive.
CC(=O)c1sc(N/N=C\c2ccc(N(C)C)cc2)nc1C was read as IL1B secr inh inactive, USP1-UAF1 inh inactive, S2 tox inactive and USP2a inh inactive.
Screening COc1ccc(OCC(=O)Nc2ccccc2C(=O)NC2CC2)cc1 returned IL1B secr inh inactive, USP1-UAF1 inh inactive, ATXN2 expr inh inactive, S2 tox inactive and USP2a inh inactive.
CCOC(=O)C1=C(CSCc2ccccc2)NC(=O)NC1c1cc(C)ccc1C (centres undefined) was read as IL1B secr inh -51.3, USP1-UAF1 inh inactive, ATXN2 expr inh inconclusive, S2 tox inactive and USP2a inh inactive.
For COC(=O)[C@]12CCCCC=C1N(Cc1ccc(Cl)cc1Cl)C(=O)[C@H](CC(=O)NCCCCc1ccccc1)C2 the results were IL1B secr inh -51, ATXN2 expr inh inactive and S2 tox inconclusive.
Screening CC(=O)c1cccc(CN2CCC(C(=O)Nc3ccc(Oc4cccnc4)cc3)CC2)c1 returned IL1B secr inh inactive, USP1-UAF1 inh inactive, ATXN2 expr inh inactive, S2 tox inactive and USP2a inh inactive.
`Cc1cc(C)c(S(=O)(=O)NC2CCN(Cc3ccccc3)CC2)c(C)c1` gave IL1B secr inh inactive, USP1-UAF1 inh inactive, S2 tox inactive and USP2a inh inactive.
Screening CC1CCN(CCCOc2ccc(Br)cc2Cl)CC1 returned IL1B secr inh -60, USP1-UAF1 inh inactive, ATXN2 expr inh inactive, S2 tox inactive and USP2a inh inactive.
Screening CCOC(=O)Nc1ccc2c(c1)N(C(=O)CN(C)C)c1ccccc1CC2 returned IL1B secr inh inactive, USP1-UAF1 inh inactive, ATXN2 expr inh inactive, S2 tox inactive and USP2a inh inactive.
COc1cccc(CNC(=O)c2ccc(C)c(S(=O)(=O)N3CCCCC3)c2)c1 was read as IL1B secr inh -58, USP1-UAF1 inh inactive, ATXN2 expr inh inactive, S2 tox inconclusive and USP2a inh inactive.
For Cc1cc(C)c(S(=O)(=O)c2ccc(Cl)cc2)c(Cl)n1 the results were IL1B secr inh inactive, USP1-UAF1 inh inactive, ATXN2 expr inh inactive, S2 tox inactive and USP2a inh inactive.
`Cc1ccc(/C=C2\SC(=S)N(CCCC(=O)N3CCOCC3)C2=O)cc1` gave IL1B secr inh -66.4, USP1-UAF1 inh inactive, ATXN2 expr inh inconclusive, S2 tox inconclusive and USP2a inh inactive.
For COCCNC(=S)N(Cc1cccs1)Cc1cc2cccc(C)c2[nH]c1=O the results were IL1B secr inh -56, USP1-UAF1 inh inactive, ATXN2 expr inh inactive, S2 tox inactive and USP2a inh inactive.
`N/C(=N\N=C/c1ccc(Br)cc1)N/N=C\c1ccc(Br)cc1` gave IL1B secr inh -64, USP1-UAF1 inh inactive, ATXN2 expr inh inactive, S2 tox inactive and USP2a inh inactive.
